Paper PMC4552634, “A New Set of Chemical Starting Points with Plasmodium falciparum Transmission-Blocking Potential for Antimalarial Drug Discovery” (PLoS ONE, 2015)
Read-outs that look alike come from different tables or passages of the source. In all, about 13,000 compounds went through this assay and about 3,200 (25%) showed an effect of 50% or more. The list shows a part of the results.

System: P. falciparum stage V gametocytes
Parameters: BacTiter-Glo ATP luminescence viability of purified stage V gametocytes in 384-well plates, per cent inhibition versus DMSO
Conditions: 48 h, 5 µM, inhibitor

Compound	% Inhibition	% Inhibition (% Inhibition)
COc1ccccc1N(C)CCNc1cc(C)nc(Nc2ccc(C)cc2)n1 [TCMDC-133456]	-44.09%	
COc1ccc(NS(=O)(=O)c2ccc(Oc3nc(C)nc4sc5c(c34)CCCC5)cc2)cc1 [TCMDC-124337]	4.693%	
O=C(CNC1CCCCC1)c1ccc(O)c(O)c1 [TCMDC-123961]	59.16%	
Cn1ncc2c3c(CCN4CCC(NCc5cc6c(cn5)OCCO6)CC4)c(Cl)cnc3ccc21 [TCMDC-136008]	9.388%	
CC(C)(C)CCN1CCC(CNC(=O)c2cc(-c3cccc(C(F)(F)F)c3)cs2)C1 (stereo not drawn) [TCMDC-134425]	78.38%	
CSc1ccc(NC(=O)Nc2cc(C)nc3ccccc23)cc1Br [TCMDC-139874]	-51.95%	
C=CCn1c(SCc2c(C)noc2C)nc2scc(-c3cccs3)c2c1=O [TCMDC-125027]	-8.905%	
CN(C)Cc1c(O)ccc2[nH]c(-c3cccc(F)c3)nc12 [TCMDC-136535]	-72.73%	
Clc1cc(Nc2ncnc3cc(C#C[C@H]4CCCN4)sc23)cc2[nH]c(Cc3ccccc3)nc12 [TCMDC-134519]	58.91%	
COc1ccc(CNC2CCN(C)CC2)cc1-c1ccc(S(=O)(=O)NCCc2ccccn2)cc1 [TCMDC-132246]	50.8%	
COc1ccc(C2(CNCC(O)c3cccc([N+](=O)[O-])c3)CCCC2)cc1OC (stereo not shown) [TCMDC-123699]	30.43%	
FC(F)(F)c1ccc(/C=C/c2cncnc2Nc2ccc3nc(Cc4ccccc4)[nH]c3c2)cc1 [TCMDC-138660]	-4.612%	
Cc1cc(=O)c(-c2ccc(Oc3cccc(C(F)(F)F)c3)cc2)c(C)[nH]1 [TCMDC-137536]		72.24%
CCOC(=O)C1=C(C)N=c2sc(=Cc3cc(Cl)ccc3O)c(=O)n2C1c1cc(OC)c(OC)cc1Br (stereo not drawn) [TCMDC-124116]	34.65%	
CCOC(=O)c1ccc(NC(=O)N[C@@H](Cc2ccccc2)C(=O)NC2CCN(Cc3ccc(O)c(OC)c3)C2)cc1 (stereo partly shown) [TCMDC-140503]	-11.63%	
CCN(CC)CCN(Cc1ccc(-c2ccc(C#N)cc2)cc1)C(=O)Cn1c(CCc2cccc(F)c2F)nc(=O)c2ccccc21 [TCMDC-141150]	0.7472%	
Cc1nn(-c2ccccc2)nc1C(=O)NC1CCN(CCNC(=O)c2ccc(Cl)c(Cl)c2)CC1 [TCMDC-141951]	7.25%	
Cc1ccc(C)c(NC(=O)Nc2ccc(C)c(-c3ccc(C(=O)Nc4ccncc4)cc3)c2)c1 [TCMDC-133703]	-9.34%	
Fc1ccc(C(OCC2CCCN(Cc3cccc4cccnc34)C2)c2ccc(F)cc2)cc1 (stereo not shown) [TCMDC-136044]	-14.61%	
Cc1cc(Nc2ccc(Oc3ccc(Cl)cc3)cc2)nc(N)n1 [TCMDC-138073]	-5.729%	
COc1ccc(CNCCCCCCNCCc2ccc(Cl)cc2)cc1OC [TCMDC-131282]	88.88%	
NC(=O)c1cccc(Nc2nccc(Nc3ccc(Oc4ccc5ccccc5c4)cc3)n2)c1 [TCMDC-138600]	-22.11%	
Cc1cc(=O)c(-c2ccc(Oc3cccc(C(F)(F)F)c3)cc2)c(C)[nH]1 [TCMDC-133308]		48.03%

Compound	% Inhibition	% Inhibition (% Inhibition)
Cc1cccc2nc(-c3ccc(-c4cccc(CNCCNC(=O)c5ccnn5C)c4)s3)[nH]c12.O=C(O)C(F)(F)F [TCMDC-133015]	-0.5354%	
CC(C)CCn1c(Sc2ccc(C#N)c([N+](=O)[O-])c2)nnc1-c1ccc(Cl)cc1 [TCMDC-135596]	54.47%	
O=C(/C=C/c1ccc(Cl)c(Cl)c1)NCCCCCN1CCC(NC(=O)Nc2cccc(F)c2)CC1 [TCMDC-135704]	-72.87%	
NC1CCN(Cc2cccc(-c3csc(-c4nc5ccccc5[nH]4)c3)c2)C1 (stereo not drawn) [TCMDC-133876]	10.66%	
Cc1cnc(C(=O)Nc2ccc3c(c2)CCCN(Cc2c[nH]c4cnccc24)C3)cn1 [TCMDC-134846]	9.147%	
Cc1ccccc1C1CCN(C2CCC(NC(=O)c3cc(-c4ccccc4)oc3C)CC2)CC1 (stereo not drawn) [TCMDC-134112]	-36.13%	
CCN1CCC(N(CCCCCCCCc2ccc(C(F)(F)F)cc2)C(=O)Cn2c(CCc3cccc(F)c3F)cc(=O)c3ccccc32)CC1 [TCMDC-141376]	107.2%	
Nc1nc(N)c2c(ccc3c2ccn3Cc2cccc(F)c2)n1 [TCMDC-137810]	101.3%	
Cc1cccc(-c2nc3[nH]c(=O)cc(NC(=O)C(C)C)n3n2)c1 [TCMDC-125001]	-2.254%	
COc1ccc(C(C(=O)NC2CCN(C[C@H](O)c3ccnc4ccc(OC)cc34)CC2)N2CCN(c3ccc(F)cc3)CC2)cc1 (stereo partly shown) [TCMDC-140993]	-29%	
CO/C(=C\C=C\c1cc2cc(Cl)c(Cl)cc2[nH]1)C(=O)Nc1ccc(NCCN(C)C)nc1 [TCMDC-139073]	-22.07%	
CN(C(=O)Cc1ccc(Cl)c(Cl)c1)C1CCN(CCCCCNC(=O)/C=C/c2ccc(Cl)c(Cl)c2)CC1 [TCMDC-139986]	-22.66%	
CC1(CCCCN2CCC(Cc3ccccc3)CC2)C(=O)Nc2ccccc21 (stereo not drawn) [TCMDC-140796]	0.5554%	
O=C(NCC1CCN(CCN2CCc3ccc4c(c3C2)OCO4)CC1)c1ccc(-c2ccc(C(F)(F)F)cc2)cc1 [TCMDC-138834]	-19.42%	
O=C(Nc1cncc(NC(=O)c2ccc(Cl)c(Cl)c2)c1)c1ccc(Cl)c(Cl)c1 [TCMDC-134576]	-22.28%	
N#Cc1cccc(/C=C/C(=O)NC2CCC(CCN3CCc4ccc(-c5cnccn5)cc4CC3)CC2)c1 (stereo not drawn) [TCMDC-140238]	-55.93%	
CCCCCC(=O)N1CCOC(CCN2CCC(c3ccccc3)CC2)(c2ccc(Cl)c(Cl)c2)C1 (stereo not shown) [TCMDC-135328]	-33.56%	
CC(C)C[C@@H](NC(=O)NC1CCC(CCN2C3CCC2CC(OC(=O)C(CO)c2ccccc2)C3)CC1)C(O)(c1ccccc1)c1ccccc1 (stereo partly shown) [TCMDC-136459]	3.057%	
O=S(=O)(NCCN1CCCC1)c1ccc(-c2ccc(CNC3Cc4ccccc4C3)cc2)cc1F [TCMDC-132237]	105.2%	
C#CCCOc1ccc2ccccc2c1CNCCCCCCNCc1c(OCCC#C)ccc2ccccc12 [TCMDC-137832]	106.3%	
COc1ccc(-c2c3c(=O)n(C)c(=O)n(C)c3c3nnc4ccccc4n23)cc1 [TCMDC-125099]	-11.53%	
CN(C)CCNc1ncnc2c1[nH]c1ccc(Br)cc12 [TCMDC-124584]	3.603%	
Cc1[nH]c(C)c(-c2ccc(-c3ccc(F)cc3)nc2)c(=O)c1Br [TCMDC-135925]	64.89%	

Compound	% Inhibition	% Inhibition (% Inhibition)
CN1CCCN(Cc2ccc(-c3cccc(NC(=O)c4ccc(C#N)cc4)c3)cc2)CC1 [TCMDC-132637]	9.146%	
CCCC1N=C(N)N=C(N)N1c1ccc(OC)cc1 (stereo not drawn) [TCMDC-131295]	-30.41%	
O=C(/C=C/c1ccc(Cl)c(Cl)c1)NCCCCCN1CCC(c2c[nH]c3ccccc23)C(O)C1 (stereo not shown) [TCMDC-139656]		-35.83%
O=C(/C=C/c1ccc(Cl)c(Cl)c1)NCCCCCCN1CCCN(C(=O)Nc2ccc(Cl)c(Cl)c2)CC1 [TCMDC-135933]	52.33%	
O=S1(=O)NC2(CCN(CCc3ccc(Cl)cc3)CC2)Nc2cc(F)cc(F)c21 [TCMDC-124990]	-19.76%	
NC(=Nc1nc(-c2ccccn2)cc2ccccc12)c1cccc(Cl)c1 [TCMDC-123745]	62.24%	
COc1ccc2nccc([C@@H](O)CN3CCC(NC(=O)C(c4cc5ccccc5s4)N4CC(C)OC(C)C4)CC3)c2c1 (stereo partly drawn) [TCMDC-140995]	7.748%	
COc1cc(NC(=O)c2nn(CCCN3CCC(N4CCCC4)CC3)cc2-c2ccc(Cl)c(Cl)c2)cc(OC)c1OC [TCMDC-141725]	29.9%	
Cc1cccc(C)c1OC(=O)C(C)C(O)C1(Sc2ccccc2)CCN(C)CC1 (stereo not drawn) [TCMDC-132104]	17.64%	
CN1CCN(c2cc(NC(=O)c3ccc(-c4ccc(C#N)cc4)cc3)ccc2Cl)CC1 [TCMDC-138670]	-41.42%	
COC(=O)C(=O)c1c(-c2ccccc2)c(-c2ccc(OC)c(OC)c2)c2c3cc(OC)c(OC)cc3ccn12 [TCMDC-125088]	26.26%	
C=C(NC(=O)c1cc(C)cc(C)c1)C(=O)OC [TCMDC-131725]	5.196%	
Cc1cc(-c2ccc(NC(=O)c3coc4ccc(N5CC(C)N(C)C(C)C5)cc34)cc2C)cc(C)n1 (stereo not shown) [TCMDC-141310]	-15.05%	
CN(Cc1cnc2nc(N)nc(N)c2n1)c1ccc(C(=O)NC(CCC(=O)O)C(=O)O)cc1 (stereo not shown) [TCMDC-123832]		33.25%
O=C(NC1CCN(Cc2ccccc2)CC1)c1ccc(-c2nc3cc(Cl)c(Cl)cc3[nH]2)c(F)c1 [TCMDC-140083]	2.132%	
CN(Cc1ccc(C#N)cc1)C1CCN(c2cc(NC(=O)c3ccc(F)cc3)ccn2)CC1 [TCMDC-134978]	9.957%	
O=C(Nc1cccc(-c2ccc(-c3nc4ccc(C(F)(F)F)cc4[nH]3)cc2)c1)c1ccoc1 [TCMDC-136848]	-29.98%	
COc1ccc(Cl)c(CC2c3cc(O)c(Cl)cc3CCN2C)c1 (stereo not drawn) [TCMDC-137168]	-67.78%	
Cc1cc(N[C@@H](Cc2ccccc2)C(=O)NCc2cccs2)nc(NCCc2ccccn2)n1 [TCMDC-134747]	121.6%	
Cc1cccc2[nH]c(-c3ccc(-c4ccc(NC(=O)Nc5ccsc5)cc4)cc3)nc12 [TCMDC-133215]	-35.23%	
COc1cc(Nc2ccc3cc(S(=O)(=O)N4CCCCC4C)ccc3n2)cc(OC)c1OC (stereo not shown) [TCMDC-125163]	-47.67%	
